Bioassay records deposited in PubChem by National Center for Advancing Translational Sciences (NCATS).
Only some compounds are listed: those with a hit (about 2.8% of all), similar ones and a draw of the others.
SNCA expr inh: Primary qHTS assay for inhibitors of alpha-synuclein gene (SNCA) expression. HEK-293 SNCA-luciferase knock-in, luminescence, 24 h. Potency, µM (top dose mostly 57.2 µM), inactives show top-dose activity change, negative = inhibition, hits mostly inhibitors. 140,000 tested, 0.17% active;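 also: potency is read from the fitted curve at half-maximal effect; plate controls were DMSO cells for no effect and cell-free wells for full effect; nearly all actives have a fitted effect of over 45% in size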
IP6K1 inhibitor: Primary qHTS assay for small molecule inhibitors of Inositol hexaphosphate kinase 1 (IP6K1); Inositol hexakisphosphate kinase 1 (Homo sapiens), Q92551; IP6K1 kinase, ADP-Glo luminescence, 2 h; active compounds read low; activity change, % (series mostly up to about 58 µM); 140,000 tested, 0.81% active; in the data active = activity change below about -25%; also: % is scaled to controls: 0 for no effect and ±100 for the full control effect
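ADP-Glo luminescence measures ADP made by human IP6K1 during a 2 h RT reaction with ATP/IP6 (mix at 1.3 mM/130 uM); top library doses 57.5 and 19.1 uM final.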
KDM5B inhibitor: Primary screen for KDM5B Histone Demethylases FDH-coupled qHTS | KDM5B demethylase, FDH-coupled NADH fluorescence (FDH is formaldehyde dehydrogenase) | AID 1347165, 2019 | Potency, µM (series often up to 57.7 µM), usual class: inhibitors | Lysine-specific demethylase 5B (Homo sapiens), Q9UGL1 | 220,000 tested, 2.6% active; also: potency is read from the fitted curve at half-maximal effect; 0% is about no effect; nearly all actives have a fitted effect of over 70% in size
Target sequence (Q9UGL1 whole entry, looked up): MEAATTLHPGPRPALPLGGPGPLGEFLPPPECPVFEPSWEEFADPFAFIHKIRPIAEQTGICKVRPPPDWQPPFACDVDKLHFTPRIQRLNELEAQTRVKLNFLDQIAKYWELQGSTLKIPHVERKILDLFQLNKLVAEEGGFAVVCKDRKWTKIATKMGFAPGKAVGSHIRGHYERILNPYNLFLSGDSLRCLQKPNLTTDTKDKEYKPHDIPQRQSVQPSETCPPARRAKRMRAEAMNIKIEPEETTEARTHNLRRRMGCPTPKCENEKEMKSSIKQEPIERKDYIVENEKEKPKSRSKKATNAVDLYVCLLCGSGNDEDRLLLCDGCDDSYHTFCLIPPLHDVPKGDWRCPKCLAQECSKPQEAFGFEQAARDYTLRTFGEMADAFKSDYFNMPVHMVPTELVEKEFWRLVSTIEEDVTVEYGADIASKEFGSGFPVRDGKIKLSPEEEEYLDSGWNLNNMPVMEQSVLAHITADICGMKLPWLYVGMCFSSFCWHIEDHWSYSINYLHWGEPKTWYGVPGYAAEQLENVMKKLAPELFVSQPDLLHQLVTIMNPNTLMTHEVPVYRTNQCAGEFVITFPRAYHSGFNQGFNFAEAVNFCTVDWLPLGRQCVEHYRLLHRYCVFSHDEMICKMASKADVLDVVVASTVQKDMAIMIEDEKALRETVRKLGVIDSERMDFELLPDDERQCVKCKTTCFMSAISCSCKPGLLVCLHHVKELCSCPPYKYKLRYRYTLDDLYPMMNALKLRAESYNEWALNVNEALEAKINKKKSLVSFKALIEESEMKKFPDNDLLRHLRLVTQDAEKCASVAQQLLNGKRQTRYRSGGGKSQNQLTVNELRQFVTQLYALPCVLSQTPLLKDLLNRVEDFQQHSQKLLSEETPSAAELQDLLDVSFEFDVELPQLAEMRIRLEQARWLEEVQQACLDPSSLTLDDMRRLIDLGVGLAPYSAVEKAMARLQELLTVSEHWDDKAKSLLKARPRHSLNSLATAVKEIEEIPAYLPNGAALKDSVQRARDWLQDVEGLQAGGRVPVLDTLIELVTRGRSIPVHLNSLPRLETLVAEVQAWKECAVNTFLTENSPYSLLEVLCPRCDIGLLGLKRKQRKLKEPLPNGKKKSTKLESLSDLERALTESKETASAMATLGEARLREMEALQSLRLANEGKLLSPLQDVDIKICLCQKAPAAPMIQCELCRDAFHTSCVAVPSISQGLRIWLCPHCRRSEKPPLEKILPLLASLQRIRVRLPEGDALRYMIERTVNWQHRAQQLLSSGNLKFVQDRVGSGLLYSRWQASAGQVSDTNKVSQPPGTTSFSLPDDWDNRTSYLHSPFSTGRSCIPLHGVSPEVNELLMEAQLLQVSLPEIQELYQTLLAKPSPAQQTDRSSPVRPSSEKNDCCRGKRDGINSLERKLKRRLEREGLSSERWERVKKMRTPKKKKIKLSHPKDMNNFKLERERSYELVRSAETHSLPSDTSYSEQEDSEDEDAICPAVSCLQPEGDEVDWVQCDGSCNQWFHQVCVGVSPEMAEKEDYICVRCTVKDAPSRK
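Compound dilutions met 200 nM (final) KDM5BΔAP for 10 min at room temperature before substrate addition. The substrate mix held 12.5 µM H3K4me3 with cofactors 25 µM α-ketoglutarate and 50 µM Fe²⁺. NADH signal gain over 30 min defined activity.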
HEK293 viab: GF-AFC viability counterscreen for inhibitors of alpha-synuclein gene (SNCA) expression; HEK-293-SNCA-luc viability, GF-AFC fluorescence, 24 h; Potency, µM (series often up to 57.1 µM), inactives show at the highest dose activity change, negative = cytotoxicity, hits mostly cytotoxic; 150,000 tested, 0.12% active; AID 1671193, 2021;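 also: potency is read from the fitted curve at half-maximal effect; 0% = DMSO-treated cells and -100% = medium-only wells without cells; nearly all actives have a fitted effect of over 30% in size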
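Cytotoxicity counterscreen: after 24 h compound treatment of genome-edited SNCA-luciferase HEK-293 cells, live-cell protease substrate GF-AFC read by fluorescence after 30 min; activity scaled between DMSO (0%) and medium-only (-100%), curves Hill-fitted.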
* hit, by the source's call; ! = not active in a repeat; [ ] = another dose, or the depositor's remark. Unless noted, calls follow the shape of the dose curve; as a rule, active = well fitted curve in the direction sought with a large enough effect; inconclusive = small, poorly fitted or top-dose-only effect, or another doubt; inactive = no such curve, though single readings can be large; an effect the other way counts as inactive or inconclusive.

Screening O=C(NCc1ccc(Cl)cc1)c1nc2sccn2c1-c1cccc(C(F)(F)F)c1 returned SNCA expr inh inconclusive, IP6K1 inhibitor 11 and HEK293 viab inconclusive.
O=C(Cn1c(NCc2ccccc2)nc2ccccc21)Nc1ccccc1 was read as KDM5B inhibitor inactive.
`Fc1ccc(CN2CCn3c(nnc3C3CCCNC3)C2)cc1` (centres undefined) gave SNCA expr inh -10%[87.6 µM], IP6K1 inhibitor 8, KDM5B inhibitor 25µM*! and HEK293 viab inconclusive.
For COc1ccc(Cl)cc1-c1ccc2c(c1)C(=O)N1C[C@@H](NS(=O)(=O)c3ccc(F)cc3)C[C@H]1C(=O)N2 the results were SNCA expr inh inconclusive, IP6K1 inhibitor -5, KDM5B inhibitor 32µM* and HEK293 viab inconclusive.
C[S+](=O)([O-])c1ccc(-c2nc(C(=O)NCc3ccc(F)cc3)n3ccccc23)cc1 was read as SNCA expr inh -15%, IP6K1 inhibitor -16, KDM5B inhibitor 89µM* and HEK293 viab 2%.
Screening COc1ccc(N2CC(c3noc(-c4ccc(N(C)C)cc4)n3)CC2=O)cc1 (centres undefined) returned SNCA expr inh 5%, IP6K1 inhibitor 5, KDM5B inhibitor 35µM* and HEK293 viab 8%.
`Cc1noc(-c2ccn3c(CNC(=O)c4cccc(F)c4)nnc3c2)n1` gave SNCA expr inh inconclusive, IP6K1 inhibitor 14, KDM5B inhibitor 28µM* and HEK293 viab 0%.
For Cc1noc(C)c1-c1cc2c(cc(C)n2C)c(N2CCN(c3ccccn3)CC2)n1 the results were SNCA expr inh -19%[87.6 µM], IP6K1 inhibitor -11, KDM5B inhibitor 32µM* and HEK293 viab -7%[87.6 µM].
Screening CCCc1ccc2oc(C(=O)NCCc3nncn3CC)c(C)c2c1 returned SNCA expr inh 122%, IP6K1 inhibitor -10, KDM5B inhibitor inconclusive and HEK293 viab -10%.
COC(=O)NC1CCN(Cc2ccc(-c3ccsc3)cc2)C1 (centres undefined) was read as SNCA expr inh 45%[87.6 µM], IP6K1 inhibitor -2 and HEK293 viab inconclusive.
Screening COC(=O)c1ccc(CNC(=O)C2Cc3ccccc3O2)cc1 (centres undefined) returned KDM5B inhibitor inactive.
`COc1ccc(Cl)cc1C(=O)NCc1nnc2ccc(-c3ccccc3)nn12` gave SNCA expr inh -2%, IP6K1 inhibitor -3, KDM5B inhibitor 25µM* and HEK293 viab 1%.
For COc1ccc(CC(=O)N[C@H]2[C@H](O)[C@H](O)C[C@@H]2c2ccc(N3CCOCC3)nc2)cc1 the results were SNCA expr inh 35%[87.6 µM], IP6K1 inhibitor 11, KDM5B inhibitor 32µM* and HEK293 viab -2%[87.6 µM].
`Cc1ccc(NC(=O)N2CCc3c(C(=O)NCCCN4CCCC4=O)cccc32)cc1` gave SNCA expr inh 2µM*, IP6K1 inhibitor -5, KDM5B inhibitor inactive and HEK293 viab 2%.
For O=C(c1nc(-c2ccc(Cl)cc2)c2ccccn12)N1CCN(c2ncccn2)CC1 the results were SNCA expr inh 0%, IP6K1 inhibitor 34, KDM5B inhibitor 25µM* and HEK293 viab 4%.
O=C(NCc1ccccc1)c1ccc2nnc(-c3cccc(C(F)(F)F)c3)n2c1 was read as SNCA expr inh inconclusive, IP6K1 inhibitor -4 and HEK293 viab -29%.
Screening CS(=O)(=O)c1ccc(C(=O)OCc2c(F)c(F)c(F)c(F)c2F)cc1 returned KDM5B inhibitor inactive.
Screening O=C(NCc1ccc(F)cc1)c1ccc2nnc(-c3cccc(C(F)(F)F)c3)n2c1 returned SNCA expr inh inconclusive, IP6K1 inhibitor 7 and HEK293 viab inconclusive.
Cc1ccc(C2(O)CCN(c3cc(C(F)(F)F)ccn3)CC2)nc1 was read as SNCA expr inh 15%, IP6K1 inhibitor 2, KDM5B inhibitor 25µM* and HEK293 viab 9%.
`COc1ccc(Cl)cc1C(=O)N1CCc2nc3cc(-c4ccccc4)[nH]n3c(=O)c2C1` gave SNCA expr inh 1%, IP6K1 inhibitor 0, KDM5B inhibitor 25µM* and HEK293 viab -10%.
CN(c1cc(=O)c2ccnc(-c3ccc([S+](C)(=O)[O-])cc3)c2o1)C1CCOCC1 was read as SNCA expr inh -7%[87.6 µM], IP6K1 inhibitor -5, KDM5B inhibitor 35µM* and HEK293 viab 6%[87.6 µM].
Screening CCc1nc2c(c(-c3ccc(Cl)cc3)n1)CN(Cc1ccc(OC)cc1)CC2 returned SNCA expr inh inconclusive, IP6K1 inhibitor -4, KDM5B inhibitor 18µM* and HEK293 viab inconclusive.
COc1ccc(CNc2cc3c(cn2)CN(C)CCN3C)cc1OC was read as SNCA expr inh -12%[87.6 µM], IP6K1 inhibitor -13, KDM5B inhibitor inconclusive and HEK293 viab -18%[87.6 µM].
`Cc1ccc2c(C(=O)NCc3ccc(Cl)nc3)cnn2c1` gave SNCA expr inh 16%[87.6 µM], IP6K1 inhibitor -4, KDM5B inhibitor 40µM* and HEK293 viab 15%[87.6 µM].
Screening CN(C)c1ccc(C(=O)NCC2CCN(c3cc(-c4ccc(F)cc4)[nH]n3)CC2)cc1 returned SNCA expr inh -14%, IP6K1 inhibitor 5, KDM5B inhibitor inconclusive and HEK293 viab -21%.
`COc1ccc(C(=O)N2CCCC3(C2)Nc2cccnc2NC3=NCc2ccccc2)cc1` (centres undefined) gave SNCA expr inh inconclusive, IP6K1 inhibitor 0, KDM5B inhibitor 28µM* and HEK293 viab -1%.
Screening COCCn1cnnc1CCNC(=O)c1oc2cc(OC)ccc2c1C returned SNCA expr inh -4%, IP6K1 inhibitor 11, KDM5B inhibitor 28µM* and HEK293 viab 5%.
Screening Cn1cccc1CN1CCC2(CC1)CC(=O)c1ccc(Cl)cc1O2 returned SNCA expr inh 48%[87.6 µM], IP6K1 inhibitor -1, KDM5B inhibitor inactive and HEK293 viab -18%[87.6 µM].
`O=C(c1ccc(Cl)cc1)N1CC2(CCCN2C2COC2)Cc2ccccc21` (centres undefined) gave SNCA expr inh -8%, IP6K1 inhibitor 0, KDM5B inhibitor 89µM* and HEK293 viab -12%.
Screening CN(Cc1ccccc1)C(=O)C[C@@H]1CCNC[C@@H]1Cc1cc(-c2ccccc2)on1 returned SNCA expr inh -2%[87.6 µM], IP6K1 inhibitor 1, KDM5B inhibitor inactive and HEK293 viab -11%[87.6 µM].
`CC(C)(C)OC(=O)N1CCN(C(C(=O)O)c2c[nH]c3cc(Cl)ccc23)CC1` (centres undefined) gave KDM5B inhibitor inactive.
Screening COc1ccc(Nc2cc(-c3ccccc3OC)nc3c(C)noc23)cc1OC returned SNCA expr inh 30%[87.6 µM], IP6K1 inhibitor 4, KDM5B inhibitor inconclusive and HEK293 viab -11%[87.6 µM].
For Cc1cn2nc(C(=O)NCc3ccc4c(c3)OCO4)cc2c(N2CCCC2)n1 the results were SNCA expr inh -25%, IP6K1 inhibitor -1, KDM5B inhibitor 25µM* and HEK293 viab 6%.
`CCN1CCN(CCCNC(=O)c2cn3ccnc(-c4ccc(C)cc4)c3n2)CC1` gave SNCA expr inh -8%, IP6K1 inhibitor 28, KDM5B inhibitor inconclusive and HEK293 viab -6%.
`COc1cccc(CCC(=O)NCc2nnc3cc(-c4nc(C5CC5)no4)ccn23)c1` gave SNCA expr inh 6%, IP6K1 inhibitor 10, KDM5B inhibitor 28µM* and HEK293 viab -3%.
